From PubChem BioAssay
The list is not random: actives were taken first. Their share in the collection is about 0.34%.
PI4K2A inh: blocks human PI4K2A kinase activity; purified PI4K2A, ADP-Glo luminescence, 1 h; stronger effect = lower value; AID 1346378; activity change, negative = inhibition, % at 76.9 µM; 420,000 compounds, 0.13% hits; Q9BTU6; in the data active = activity change below about -50%; inconclusive = mostly about -30% to -49%;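 note: -100% = wells without enzyme as full effect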
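ADP-Glo luminescence measured ADP generated by PI4K2A enzyme (4 ug/mL before mixing) with 1.2 mM PI substrate (pre-mix) and 300 microM ATP (pre-mix). Tris pH7.5 buffer with MgCl2, Triton X-100; 1 h reaction at ambient temperature.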
Pin1 inh: inhibitors of human Pin1; Q13526; Pin1 FP peptide displacement, HiFluor488, 10 min; Potency, µM (highest dose often 115 µM), inactives show at the highest dose activity, negative = inhibition, actives largely listed as inhibitors; 390,000 compounds, 0.009% hits; active = well fitted inhibition curve with a large enough effect in the polarisation, with a control signal flat, not every such curve was filed as active; inconclusive = small, poorly fitted or top-dose-only effect, or effect the other way, or a change in a side signal; inactive = no such curve, though single readings can be large or run the other way; the % refers to the polarisation; note: potency is the fitted concentration of half-maximal effect; % is set by controls: 0 for no effect and ±100 for the full control effect
Target sequence (Q13526 whole entry, looked up): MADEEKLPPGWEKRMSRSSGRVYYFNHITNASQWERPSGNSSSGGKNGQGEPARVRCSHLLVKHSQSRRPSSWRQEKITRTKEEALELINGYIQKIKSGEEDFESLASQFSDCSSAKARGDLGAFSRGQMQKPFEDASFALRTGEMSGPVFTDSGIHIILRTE
Tb PFK inh-1: blocks T. brucei phosphofructokinase. O15648. T. brucei PFK, ADP-Glo luminescence. Potency, µM (series often up to 57.5 µM), for the others: top-dose activity, negative = inhibition, hits mostly inhibitors. 330,000 compounds, 0.17% hits;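 note: potency is the fitted concentration of half-maximal effect; 0% = uninhibited 1x PFK enzyme wells and -100% = no-enzyme wells; nearly all actives have a fitted effect of over 60% in size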
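In TEA buffer at pH 8.0 with 5 mM MgCl2, enzyme (1.25 nM) converted F6P (0.5 mM) and ATP (0.1 mM) for 45 min at room temperature. ADP product was read by luciferase luminescence.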
Tb PGK inh: inhibitors of T. brucei phosphoglycerate kinase; Potency, µM (series often up to 57.5 µM), inactives show at the top dose activity change, negative = inhibition, most hits filed as inhibitors; PGK/GAPDH coupled, Kinase-Glo luminescence, 60 min; P07378; AID 602233; 380,000 compounds, 0.043% hits; note: potency is the fitted concentration of half-maximal effect; % is set by controls: 0 for no effect and ±100 for the full control effect; nearly all actives have a fitted effect of over 60% in size
Target sequence (P07378 whole entry, looked up): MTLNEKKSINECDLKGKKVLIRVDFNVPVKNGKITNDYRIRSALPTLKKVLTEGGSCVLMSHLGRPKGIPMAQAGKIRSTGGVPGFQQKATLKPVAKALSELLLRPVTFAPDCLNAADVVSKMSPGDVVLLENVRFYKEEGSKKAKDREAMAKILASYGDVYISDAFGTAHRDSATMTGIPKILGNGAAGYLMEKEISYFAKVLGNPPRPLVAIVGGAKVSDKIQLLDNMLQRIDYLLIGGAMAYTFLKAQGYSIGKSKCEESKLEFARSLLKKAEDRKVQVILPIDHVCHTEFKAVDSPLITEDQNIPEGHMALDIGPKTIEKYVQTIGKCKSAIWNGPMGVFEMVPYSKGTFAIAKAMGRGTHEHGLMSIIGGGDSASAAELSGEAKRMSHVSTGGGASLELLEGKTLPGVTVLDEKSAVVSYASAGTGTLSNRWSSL
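Luminescent ATP detection (Kinase-Glo Plus) follows a 60-minute room-temperature incubation, with wells lacking PGK as controls. Buffer: 100 mM TEA (pH 7.6), 5 mM MgCl2, 0.01% Tween-20. Coupling enzyme GAPDH (100 nM final) supplies unstable 1,3-BPG in-well.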
Chronic BCR inh: blocks chronic active B-cell receptor signaling; ABC-DLBCL IkBa-CBG/CBR reporter, luminescence ratio, 4 h; Potency, µM (series often up to 46.1 µM), without a hit: at the top dose activity change, negative = inhibition, usual class: inhibitors; 340,000 compounds, 0.05% hits; AID 493014; active = well fitted inhibition curve with a large enough effect in the signal ratio, with a control signal flat, not every such curve was filed as active; inconclusive = small, poorly fitted or top-dose-only effect, or effect the other way, or a change in a side signal; the % refers to the signal ratio;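 note: potency is the fitted concentration of half-maximal effect; plate controls were basal doxycycline-induced cells for no effect and cells given 10 µM MG132 for full effect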
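Compounds up to 46 uM were incubated four hours with TMD8 cells whose green CBG68 luciferase is fused to IkappaBalpha; red CBR luminescence normalised the signal, and concentration-effect curves were fitted to fusion, red and ratio data.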
Tb PFK KinaseGlo: orthogonal confirmation of T. brucei phosphofructokinase inhibitors. Tb PFK enzyme, ATP depletion, Kinase-Glo Plus luminescence. shares compounds with Tb PFK inh-1. Potency, µM (series often up to 57.5 µM), for inactives: at the top dose inhibition. AID 504636. 1,100 compounds, 47% hits; calls by dose curve; note: potency is the fitted concentration of half-maximal effect; nearly all actives have a fitted effect of over 60% in size
Tb PFK inh-2: validation of T. brucei phosphofructokinase inhibitors; shares compounds with Tb PFK inh-1; purified T. brucei PFK, ADP-Glo luminescence, 45 min; Potency, µM (highest dose often 57.5 µM), for inactives: top-dose activity change, negative = inhibition, actives largely listed as inhibitors; 1,100 compounds, 41% hits;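 note: potency is the fitted concentration of half-maximal effect; plate controls were full PFK enzyme control for no effect and no enzyme control for full effect; nearly all actives have a fitted effect of over 60% in size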
Starred values were filed as active, the others as inactive; i = inactive; ? = inconclusive; / = no result given. Unless noted, calls come from the whole dose curve; as a rule, active = well fitted curve in the direction sought with a large enough effect; inconclusive = small, poorly fitted or top-dose-only effect, or another doubt; inactive = no such curve, though single readings can be large; an effect the other way counts as inactive or inconclusive.

SMILES	PI4K2A inh	Pin1 inh	Tb PFK inh-1	Tb PGK inh	Chronic BCR inh	Tb PFK KinaseGlo	Tb PFK inh-2
CCOc1cc(/C=C/c2nc3cc(C)c(C)cc3s2)ccc1OCC(=O)N1CCOCC1	-3.0	1.9%	0.4%	-5.0%	-0.3%	/	/
Cc1[nH]c2ccccc2c1C(=O)CN1C(=O)C(=O)N(CCC2=CCCCC2)C1=O	6.6	0.5%	7.7%	-13.3%	5.7%	/	/
Cc1cccc[n+]1CC(=O)/C=C1\N(C)c2ccccc2C1(C)C	-3.0	17.9%	-1.0%	-0.5%	0.3%	/	/
N#Cc1sc(NCc2ccccn2)nc1Cl	9.0	-1.1%	?	3.1%	?	?	?
O=C(CSc1nnc(CNc2ccc(F)cc2)o1)N1CCCc2ccccc21	-2.1	-6.6%	26.9µM*	4.2%	-0.1%	12µM*	26.9µM*
CC(=O)c1ccc(N=Nc2ccc(C)cc2)cc1	-3.6	-2.2%	2.3%	4.3%	?	/	/
COc1ccc(CN(Cc2ccccc2)C(=O)c2ccccc2O)cc1	/	-3.7%	/	/	/	/	/
O=C(NCCCN1CCCC1=O)c1ccc(NS(=O)(=O)c2ccc(F)cc2)cc1	1.1	1.4%	-1.4%	9.2%	8.1%	/	/
Cc1ccc(C(C)OC(=O)C2(C)CCC(C(=O)O)C2(C)C)cc1 (centres undefined)	-1.0	/	/	/	/	/	/
O=C(Cn1cc(CNCc2ccccc2)nn1)Nc1cc(C(F)(F)F)ccc1Cl	/	-2.5%	/	/	/	/	/
O=C1/C(=C/c2ccc(O)c(O)c2)Oc2cc(O)ccc21	0.3	?	?	-13.3%	13.0%	-28.9%	?
Cc1ccc(OCC(=O)Nc2ccc(S(=O)(=O)Nc3cc(C)on3)cc2)c(Br)c1	-1.8	-3.1%	/	-2.4%	/	/	/
Cc1ccc(-c2ccc(/C=N/N=C3/NC(=O)C(CC(=O)O)S3)o2)c([N+](=O)[O-])c1 (centres undefined)	-4.3	-17.8%	?	i	?	-34.0%	?
CCOC(=O)Oc1ccc(CCNC(=O)[C@H](CCSC)NC(C)=O)cc1OC(=O)OCC	0.6	/	/	/	/	/	/
O=[N+]([O-])c1cn(Cc2ccc(Cl)cc2)cn1	-1.8	-9.8%	?	0.8%	-2.2%	?	?
CC(NC(=O)C1CCN(C(=O)c2ccc(F)cc2)CC1)c1ccc(S(N)(=O)=O)cc1 (centres undefined)	-3.0	0.2%	-1.6%	-9.4%	-0.8%	/	/
CN(C)c1cccc(-c2cc(N3CCC(C(N)=O)CC3)ncn2)c1	/	-1.7%	/	/	/	/	/
O=C(CSc1nnc(-c2ccc(F)cc2)o1)N1CCCc2ccccc21	1.7	2.5%	/	-9.8%	/	/	/
Cc1cc(SCc2ccc(Br)cc2)nc(=O)[nH]1	-1.7	0.5%	-1.3%	-1.2%	?	/	/
O=c1ccnc(NCCc2ccccc2)[nH]1	4.7	5.9%	9.53µM*	-4.8%	4.4%	21.3µM*	26.9µM*
COc1ccc2c(COC(=O)c3cccc(S(=O)(=O)NCC(C)C)c3)cc(=O)oc2c1	3.6	19.7%	6.9%	-9.7%	-5.9%	/	/
CCCCCCCCCCCCCCCCn1cc[n+](CC(C)=O)c1	3.4	16.9%	?	-7.8%	-1.2%	-6.7%	-7.0%
O=C(NCCc1c[nH]c2ccccc12)OCCSS(=O)(=O)O	-11.0	1.8%	23.9µM*	-6.7%	?	23.9µM*	?
O=C(O)C1C2C=CC(CC2)C1C(=O)O (centres undefined)	-1.3	-18.5%	?	?	?	/	/
O=S(=O)(c1ccc2c(c1)OCCO2)N1CCN(S(=O)(=O)c2cccc3cccnc23)CC1	/	22.9%	/	/	/	/	/
SMILES	PI4K2A inh	Pin1 inh	Tb PFK inh-1	Tb PGK inh	Chronic BCR inh	Tb PFK KinaseGlo	Tb PFK inh-2
Cc1cc2c(s1)c1cnn(Cc3c(F)ccc(C)c3F)c(=O)c1n2C	/	14.1%	/	/	/	/	/
CSc1ccccc1NC(=O)c1ccc(N2CC3CC(C2)c2cccc(=O)n2C3)c(NC(=O)c2ccncc2)c1 (centres undefined)	-6.9	-0.2%	-1.1%	-5.5%	?	/	/
O=C(Nc1ccc2ccccc2c1)c1ccccc1O	-9.4	-5.0%	?	-12.6%	?	-33.1%	?
COc1ccc(C2=Nn3c(nnc3-c3ccccc3C(F)(F)F)SC2)cc1OC1CCOC1 (centres undefined)	-1.4	-16.1%	2.6%	6.5%	-13.9%	/	/
COc1cc(N[C@@H](C)CCCN)c2ncccc2c1	/	/	/	/	/	4.0%	-5.3%
O=C(Cn1cnc([N+](=O)[O-])c1)c1ccc(Cl)cc1	3.4	5.7%	-23.9%	-8.0%	-0.7%	/	/
C=CCn1c(SCC(=O)N2CCOCC2)nc2scc(-c3ccco3)c2c1=O	-27.3	?	?	?	3.2%	?	-25.3%
Clc1ccc(C[n+]2cc(-c3ccccc3)n3c2CCC3)cc1Cl	2.6	-5.6%	?	4.3%	0.8%	6.75µM*	10.7µM*
O=C1CCc2cc(S(=O)(=O)Nc3cccc(Br)c3)ccc2N1	/	-2.4%	/	/	/	/	/
O=c1c2[nH]c3cc(Br)sc3c2cnn1Cc1ccccc1F	/	-3.9%	/	/	/	/	/
NCCc1ccc(O)c(O)c1	-2.2	8.8%	?	-7.0%	-2.4%	?	-19.8%
